Experiment [1] is described as follows: TOX21_p53_BLA_p2_viability: Viability Assessment in the Tox21 HCT-116 p53 Agonism Beta-lactamase Assay, Phase 2 (AID 2283591).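 Note: compound exposure lasted 16 h at 37 °C; actives lower the ATP signal meaning cytotoxicity.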 A digest of the protocol: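 HCT-116 p53-bla cells (4000/well) rested 5 h at 37C, then received compounds in DMSO (217-fold dilution) for 16 h at 37C, 5% CO2. After the CCF4 read, CellTiter-Glo was added; ATP luminescence was read after 30 min at room temperature.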

Experiment [2] concerns the target Cellular tumor antigen p53 (Homo sapiens) (UniProt P04637). Briefly: TOX21_p53_BLA_p2_ratio: Tox21 HCT-116 p53 Agonism Beta-lactamase Assay, Ratio, Phase 2 (AID 2283592). A digest of the protocol:
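Plated HCT116 p53-bla cells (4000/well) received compound after 5 h, then 16 h at 37C/5% CO2. CCF4-AM added, 2 h RT. Ratio of 460 to 530 nm emission taken as the p53 reporter signal.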

Experiment [3] has the same target. Description: TOX21_p53_BLA_p3_ratio: Tox21 HCT-116 p53 Agonism Beta-lactamase Assay, Ratio, Phase 3 (AID 2283596). A digest of the protocol:
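Cells were seeded at 4000/well, rested 5 h at 37C, then dosed with DMSO compound solutions (217-fold dilution) for 16 h. CCF4-AM substrate was loaded for 2 h at room temperature, and the 460/530 nm emission ratio was fitted for gain of signal versus DMSO.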

Experiment [4] is described as follows: TOX21_p53_BLA_p4_viability: Viability Assessment in the Tox21 HCT-116 p53 Agonism Beta-lactamase Assay, Phase 4 (AID 2283597).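 Note: hits lower the luminescence signal meaning cytotoxicity.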 A digest of the protocol: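 Readout: ATP luminescence (CellTiter-Glo), measured 30 min after reagent addition at RT. The reagent followed a 2 h CCF4-AM incubation, and the cells had been exposed to compound for 16 h at 37C.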
Experiment [5] has as its target Cellular tumor antigen p53 (Homo sapiens) (UniProt P04637). Description: TOX21_p53_BLA_p5_ratio: Tox21 HCT-116 p53 Agonism Beta-lactamase Assay, Ratio, Phase 5 (AID 2283599). In a few lines: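 HCT-116 cells carrying a p53-inducible beta-lactamase reporter were seeded at 4000 cells/well and dosed after 5 h with compound in DMSO (217-fold dilution). After 16 h at 37C, CCF4-AM substrate was added for 2 h, and the 460/530 nm emission ratio was scored as gain-of-signal versus DMSO.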

Experiment [6] in a line: TOX21_p53_BLA_p5_viability: Viability Assessment in the Tox21 HCT-116 p53 Agonism Beta-lactamase Assay, Phase 5 (AID 2283600). A digest of the protocol: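 Workflow: seed 4000 cells per well, wait 5 h, add compounds (DMSO, 217-fold dilution), incubate 16 h, load CCF4-AM 2 h, add CellTiter-Glo, read luminescence after 30 min.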
In experiment [7] the target is Cellular tumor antigen p53 (Homo sapiens) (UniProt P04637). Briefly: TOX21_p53_BLA_p4_ratio: Tox21 HCT-116 p53 Agonism Beta-lactamase Assay, Ratio, Phase 4 (AID 2283601). In a few lines: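 HCT116 cells carrying an inducible beta-lactamase reporter were plated at 4000 cells/well, rested 5 h, then exposed to compounds in DMSO (217-fold dilution) for 16 h at 37C. CCF4-AM substrate was loaded 2 h at room temperature; 460/530 nm emission ratio scored gain-of-signal versus DMSO.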
Cellular tumor antigen p53 (Homo sapiens), sequence (P04637 whole entry, looked up): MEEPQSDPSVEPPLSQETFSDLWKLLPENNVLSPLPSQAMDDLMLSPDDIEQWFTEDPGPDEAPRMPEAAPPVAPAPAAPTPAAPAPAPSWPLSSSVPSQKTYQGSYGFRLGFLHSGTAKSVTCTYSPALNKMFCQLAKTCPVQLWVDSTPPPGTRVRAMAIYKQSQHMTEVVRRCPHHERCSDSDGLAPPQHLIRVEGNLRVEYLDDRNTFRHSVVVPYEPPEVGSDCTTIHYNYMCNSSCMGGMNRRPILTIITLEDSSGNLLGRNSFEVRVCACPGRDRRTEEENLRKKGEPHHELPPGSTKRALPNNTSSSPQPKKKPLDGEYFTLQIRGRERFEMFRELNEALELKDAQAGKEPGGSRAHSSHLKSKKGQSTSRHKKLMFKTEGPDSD

The target of experiment [8] is Thyroid hormone receptor alpha (Rattus norvegicus) + Thyroid hormone receptor beta (Rattus norvegicus) (UniProt P18113+P63059). Description: TOX21_TR_LUC_GH3_Antagonist_Followup: Tox21 GH3 Thyroid Hormone Receptor Antagonism Luciferase Follow-Up Assay (AID 2283942). In a few lines: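 In a GH3 luciferase reporter line, test chemicals spanning 92 uM to 5nM final are co-incubated 24 h with 1.0 nM T3. Activity is expressed as relative luminescence units and analysed relative to DMSO.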

The target of the next experiment is THRA (gene 7067) (UniProt P10827). Briefly: TOX21_TRA_COA_Antagonist_Followup_ratio: Tox21 Thyroid Hormone Receptor alpha Antagonism through Coactivator Recruitment Follow-Up Assay, Ratio (AID 2283953). A digest of the protocol:
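We measured antagonism of T3-type coactivator recruitment using a TR-FRET ratio (emission 520 and 495 nm) between a Tb-labelled anti-GST antibody on TRα LBD (2.5 nM) and SRC-2 peptide (200 nM). Activity was scaled between DMSO and T3 wells.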

The nature of experiment [9]: TOX21_TRB_BLA_Antagonist_Followup_viability: Viability Assessment in the Tox21 Thyroid Hormone Receptor beta Antagonism Beta-lactamase (BLA) Follow-Up Assay (AID 2283961). A digest of the protocol:
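TRβ-bla HEK293T (human TRβ LBD fused to GAL4 DBD), 3,000 cells/well, 2% charcoal-stripped FBS, phenol red-free medium; 18 h compound exposure, 37C; CellTiter-Glo 30 min RT; luminescence, loss-of-signal readout.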

Another experiment concerns the target THRB (gene 7068) (UniProt P10828). Description: TOX21_TRB_COA_Antagonist_Followup_ratio: Tox21 Thyroid Hormone Receptor beta Antagonism through Coactivator Recruitment Follow-Up Assay, Ratio (AID 2283967). A digest of the protocol: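 Coactivator (SRC-2) recruitment to purified GST-TRβ ligand-binding domain is monitored by terbium-to-fluorescein energy transfer, emission ratio 520:495 nm. DMSO wells define 0% and T3 wells 100% activity.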

Experiment [10] can be described thus: TOX21_TR_RXR_BLA_Antagonist_Followup_viability: Viability Assessment in the Tox21 Thyroid Hormone Receptor beta Retinoid X Receptor alpha (RXRa) Antagonism Beta-lactamase (BLA) Follow-Up Assay (AID 2283979). A digest of the protocol:
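RXRa-UAS-bla HEK293T cells seeded 2,500/well in phenol red-free DMEM with 2% charcoal-stripped FBS, attached 5 h, then exposed to compounds at 11 concentrations in triplicate for 16 h at 37C/5% CO2. Viability read by CellTiter-Glo ATP luminescence; bidirectional fit versus DMSO.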

Inconclusive results are not listed. The source made the active and inactive calls. Rule for the calls: active = hit-call score of the fitted dose curve at least 0.9, where 1 is the maximum; inconclusive = response in the unintended direction; inactive = score below 0.9.

THRB (gene 7068), sequence (P10828 whole entry, looked up, the tested form may be a part): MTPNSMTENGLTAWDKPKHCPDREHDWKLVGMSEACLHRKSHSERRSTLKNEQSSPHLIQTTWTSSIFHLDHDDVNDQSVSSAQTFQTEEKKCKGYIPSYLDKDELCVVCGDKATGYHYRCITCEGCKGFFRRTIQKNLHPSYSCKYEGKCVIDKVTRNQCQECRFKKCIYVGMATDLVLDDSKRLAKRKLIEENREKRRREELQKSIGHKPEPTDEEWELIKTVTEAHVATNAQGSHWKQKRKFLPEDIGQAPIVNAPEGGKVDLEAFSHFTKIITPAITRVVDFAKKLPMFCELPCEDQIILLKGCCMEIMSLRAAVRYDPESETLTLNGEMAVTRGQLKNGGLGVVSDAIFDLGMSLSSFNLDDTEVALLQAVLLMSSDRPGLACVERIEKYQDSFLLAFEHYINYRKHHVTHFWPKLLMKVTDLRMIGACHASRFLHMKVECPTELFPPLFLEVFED
THRA (gene 7067), sequence (P10827 whole entry, looked up, the tested form may be a part): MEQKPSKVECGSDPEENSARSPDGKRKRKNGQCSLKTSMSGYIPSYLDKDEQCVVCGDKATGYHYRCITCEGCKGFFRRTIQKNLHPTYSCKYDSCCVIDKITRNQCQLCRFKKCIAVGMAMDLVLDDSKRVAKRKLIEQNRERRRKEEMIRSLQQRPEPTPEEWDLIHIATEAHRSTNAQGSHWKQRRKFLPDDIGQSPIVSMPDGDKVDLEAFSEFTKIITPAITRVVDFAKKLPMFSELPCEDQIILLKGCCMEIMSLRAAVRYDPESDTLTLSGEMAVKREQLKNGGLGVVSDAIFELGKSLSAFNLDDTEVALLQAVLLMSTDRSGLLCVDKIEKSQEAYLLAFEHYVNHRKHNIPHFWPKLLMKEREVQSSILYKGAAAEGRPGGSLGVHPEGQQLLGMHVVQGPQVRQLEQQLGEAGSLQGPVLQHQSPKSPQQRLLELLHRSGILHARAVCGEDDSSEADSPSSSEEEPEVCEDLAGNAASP

In the case of `CCCCN=C(N)N=C(N)N`, the compound was classed as inactive in experiment [1], in experiment [2], in [3], in experiment [4], in experiment [5] and in [6]. The outcome in experiment [7] was inactive.

Take `NC(=O)c1cc[n+](CC2=C(C(=O)O)N3C(=O)[C@@H](NC(=O)[C@@H](c4ccccc4)S(=O)(=O)[O-])[C@H]3SC2)cc1`: the call in experiment [1], in [2], in experiment [3], in experiment [4], in [5] and in [7] was inactive.

With `O=C=Nc1ccc(Cc2ccc(N=C=O)cc2)cc1`, the call in [1], in experiment [2], in experiment [3], in experiment [4], in experiment [5] and in experiment [7] was inactive.

In the case of `O=c1[nH]c(=O)n([C@H]2C[C@H](O)[C@@H](CO)O2)cc1F`, the outcome (in [1]; in experiment [2]; in [8]; with THRA (gene 7067); in experiment [9]; with THRB (gene 7068)) was inactive. For the same compound, in experiment [10], the result was inactive. Further, the AC50 (usually the concentration at which the activity in the assay is half-maximal) in [3] was 1450 nM (active); in [4], 1530 nM (active); in experiment [5] it was 1800 nM (active); in [7] it was 6700 nM (active).

Consider `CCC(=O)c1c(O)cc(O)cc1O`, for which the result in experiment [1], in experiment [2], in experiment [3], in experiment [4], in experiment [5] and in experiment [7] was inactive.

These data come from PubChem BioAssay (EPA / NIEHS).
